What all share (type): functional
For assay [1], the target named is Solute carrier family 2, facilitated glucose transporter member 1 (Homo sapiens) (UniProt P11166). Nature of the assay: ST_JUDE_LEISH: Cytotoxicity at 2uM final concentration against transgenic Leishmania Mexicana promastigotes LmGLUT1 that are glucose transport deficient and complemented with the human glucose transporter GLUT1. Activity is measured by DNA content using SYBR green in vitro.

In assay [2] the target is Hexose transporter 1 (Plasmodium falciparum) (UniProt O97467). Nature of the assay: ST_JUDE_LEISH: Cytotoxicity at 2uM final concentration against transgenic Leishmania Mexicana promastigotes LmPfHT that are glucose transport deficient and complemented with the Plasmodium falciparum hexose transporter. Activity is measured by DNA content using SYBR green in vitro.
Assay [3] deals with Glucose transporter (Leishmania mexicana) (UniProt O61059). In words: ST_JUDE_LEISH: Cytotoxicity at 2uM final concentration against transgenic Leishmania Mexicana promastigotes LmGT2 that are glucose transport deficient and complemented with the L. Mexicana glucose transporter 2. Activity is measured by DNA content using SYBR green in vitro.

Values joined by “and” are separate entries in the source; they are usually repeats but may differ in a detail not shown here. Identical values can stand only once.

Chain of Solute carrier family 2, facilitated glucose transporter member 1 (Homo sapiens) (P11166 whole entry): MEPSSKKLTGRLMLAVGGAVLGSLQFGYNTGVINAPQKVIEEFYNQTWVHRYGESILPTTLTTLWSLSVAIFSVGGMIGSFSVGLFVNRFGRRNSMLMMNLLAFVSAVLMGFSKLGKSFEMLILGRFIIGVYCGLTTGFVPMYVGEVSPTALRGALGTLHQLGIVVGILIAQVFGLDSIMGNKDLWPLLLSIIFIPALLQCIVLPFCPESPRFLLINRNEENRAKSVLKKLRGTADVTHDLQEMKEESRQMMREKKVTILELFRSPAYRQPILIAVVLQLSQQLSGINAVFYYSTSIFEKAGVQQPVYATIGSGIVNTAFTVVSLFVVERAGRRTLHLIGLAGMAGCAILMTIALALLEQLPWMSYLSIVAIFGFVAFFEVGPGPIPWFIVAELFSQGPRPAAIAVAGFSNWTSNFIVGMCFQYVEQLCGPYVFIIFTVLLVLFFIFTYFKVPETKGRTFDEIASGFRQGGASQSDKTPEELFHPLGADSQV

On to `COc1ccc2nc(C)cc(NCc3cccc4ccccc34)c2c1`, for which the inhibition is 2.2% in assay [1], 3.81% in assay [2] and -0.28% in assay [3].

In the case of `O=[N+]([O-])c1cccc(Nc2nccc(-c3cnn4ncccc34)n2)c1`, the inhibition in assay [1] is 83%; in assay [2], 85.4%; in assay [3] it was 79.9%.

As for `Cc1ccccc1OCC(O)CNC1CCC(NCC(O)COc2ccccc2C)CC1` (configuration not stated), the inhibition was 10.2% in assay [1], 10.5% in assay [2] and 5.8% in assay [3].

Turning to `CC(C)CNCc1ccc(-c2cccc(CN(CCN(C)C)C(=O)CCC3CCCC3)c2)cc1`, the inhibition in assay [1] was 30%; in assay [2] it was 23.7%; in assay [3], 11.2%.

For `O=S(=O)(NCCN1CCCC1)c1ccc(-c2cccc(CNCc3ccc(F)cc3)c2)s1`, the inhibition in assay [1] is 6.73%; in assay [2], 2.44%; in assay [3], -1.98%.

With `CCCC(C)NC(=O)[C@H](CC1CCCCC1)NC(=O)c1ccc(O)c(-c2cccc(C(F)(F)F)c2)c1` (some centres not stated), the inhibition in assay [1] was -1.37%; in assay [2], 3.47%; in assay [3] it was 0.42%.

Turning to `CC(C)CC1c2[nH]c3ccccc3c(=O)c2CN1C(=O)OC(C)(C)C` (configuration not stated), the inhibition in assay [1] was found to be 2.72%; in assay [2], 2.68%; in assay [3] it was 1.8%.

As for `CN(C)CCN(C)Cc1ccc(-c2cccc(NC(=O)c3ccc(Cl)cc3)c2)cc1`, the inhibition stood at 4.75% in assay [1], 2.96% in assay [2] and 1.03% in assay [3].

Turning to `Cc1nc2ccc3ccc(CNc4ccc(C(=O)N[C@@H](CCC(=O)O)C(=O)N[C@@H](Cc5cccs5)C(=O)O)c(F)c4)cc3c2c(=O)[nH]1`, the inhibition in assay [1] is 6.55%; in assay [2], 7.51%; in assay [3], 6.36%.

Regarding `COc1ccc2nc(-c3ccc(C(=O)NCCCN4CCN(c5cc(Cl)ccc5OC)CC4)cc3)[nH]c2c1`, the values for the inhibition in assay [1], in assay [2] and in assay [3] were 0.75%, 0.77% and -0.2%, respectively.

As to `CC(C)CNC(=O)c1cncc(-c2ccc(CN3CCC(N4CCCC4)CC3)cc2)c1`, the inhibition in assay [1] is 1.79%; in assay [2], 1.64%; in assay [3] it was 2.41%.

With `CCN(CCCN1CCCCC1)c1cc(C)nc(Nc2cc(C(F)(F)F)ccc2C)n1`, the figures for the inhibition in assay [1], in assay [2] and in assay [3] were -1.35%, 0.37% and 0%, respectively.

Regarding `Cc1cc(NC(=O)c2cc(Br)ccc2Cl)n(-c2nc(C)c(C)c(=O)[nH]2)n1`, the figures for the inhibition in assay [1], in assay [2] and in assay [3] were -1.92%, -1.98% and -4.55%, respectively.

For the molecule `COc1ccc(NC(=O)Nc2cccc(-c3ccncc3)c2)cc1N1CCN(C)CC1`, the inhibition in assay [1] was found to be 6.92%; in assay [2], 7.39%; in assay [3], 7.22%.

With `Cn1nccc1C(=O)NCCNCc1ccc(-c2ccc(-c3nc4cc(F)ccc4[nH]3)cc2)cc1`, the inhibition in assay [1] amounted to 1.91%; in assay [2], 4.48%; in assay [3] it was 5.68%.

As for `COc1cccc(OC)c1C(=O)N1CCC2(CC1)C(=O)N(CC(=O)NC1CCCCC1)CN2c1ccccc1`, the inhibition in assay [1] amounted to 0.35%; in assay [2], 4.45%; in assay [3] it was 3.89%.

`O=C(Nc1ccc(Cn2ncc(N3CCCNCC3)c(Cl)c2=O)cc1)Nc1ccc(-c2ccccc2)cc1`: the inhibition in assay [1] was -0.52% and 1.84%; in assay [2], 0.35% and 2.4%; in assay [3], -4.66% and 1.38%.

As for `CN1CCN(Cc2cccc(-c3ccc4c(Nc5ccc(F)cc5Cl)ccnc4c3)c2)CC1`, the inhibition came to 4.11% in assay [1], 6.5% in assay [2] and 3.82% in assay [3].

`OC[C@H]1CCCN1CC#Cc1cc2c(Nc3ccc(OCc4cccc(F)c4)c(Cl)c3)ncnc2s1`: the inhibition is 3.54% in assay [1], 3.56% in assay [2] and 2.65% in assay [3].

In the case of `Oc1ccc2[nH]cc(C3CCN(CCC(c4ccccc4)c4ccccc4)CC3)c2c1`, the inhibition in assay [1] was determined as 4.66%; in assay [2], 3.07%; in assay [3], 4.21%.

As to `COc1ccc2c(=NN=Cc3ccc(OC)c4ccccc34)cc(C)[nH]c2c1`, the figures for the inhibition in assay [1], in assay [2] and in assay [3] were 0.09%, 1.71% and 1.11%, respectively.

Turning to `COc1cccc(CNC(=O)c2cccc(-c3ccc(CN4CCC(N5CCCC5)CC4)cc3)n2)c1`, the results for the inhibition in assay [1], in assay [2] and in assay [3] were 7.47%, 5.46% and 8.7%, respectively.

For `CC(C)(C)c1ccc(CN2CCC(CNC(=O)c3cc(-c4ccccc4Cl)cs3)C2)cc1` (configuration not stated), the inhibition in assay [1] was found to be 0.49%; in assay [2], 0.05%; in assay [3], 1.29%.

For the molecule `Cn1ncc2c3c(CCN4CCC(NCc5ccc6c(c5)NC(=O)CO6)CC4)c(Cl)cnc3ccc21`, the inhibition in assay [1] was 1.41%; in assay [2], 2.09%; in assay [3], -0.28%.

On to `N=C(Nc1ccccc1)Nc1cccc(Cc2ccc([N+](=O)[O-])cc2)n1`, for which the inhibition in assay [1] was found to be 5.43%; in assay [2] it was 3.98%; in assay [3], 0.1%.

`CCC1CN2CCc3c([nH]c4ccccc34)C2CC1CC1NCCc2cc(OC)c(OC)cc21` (configuration not stated): the inhibition in assay [1] was 1.68%; in assay [2], 4.6%; in assay [3], 0.99%.

With `CCC(O)(C#Cc1c(C)nc(N)nc1N)CC`, the values for the inhibition in assay [1], in assay [2] and in assay [3] were 2.19%, 2.72% and -0.68%, respectively.

Regarding `CCCCCCNC(=O)C1Cc2c([nH]c3ccccc23)C2(CCN(CCc3ccccc3)CC2)N1` (configuration not stated), the inhibition in assay [1] is 2.97%; in assay [2], 0.47%; in assay [3], 0.55%.

As for `COc1ccc(OCCON)cc1`, the results for the inhibition in assay [1], in assay [2] and in assay [3] were 7.35%, 10.4% and 8.87%, respectively.

Take `O=C(NC1CC1)c1ccc(Cn2c(SCc3cccc(Cl)c3)nc3ccccc3c2=O)cc1`: the inhibition is 0.42% in assay [1], -0.54% in assay [2] and -1.07% in assay [3].

Consider `Cc1ccc2[nH]c(-c3cc(-c4cccc(CCN5CCOCC5)c4)cnc3N)nc2c1`, for which the results for the inhibition in assay [1], in assay [2] and in assay [3] were 4.66%, 5.93% and 1.19%, respectively.

In the case of `Cc1cc(N)c2cc(NC(=O)c3cccc(C(=O)Nc4ccc5nc(C)cc(N)c5c4)c3)ccc2n1`, the inhibition in assay [1] is -0.38%; in assay [2] it was 2.01%; in assay [3] it was -2.06%.

In the case of `O=C(NCC1COc2ccccc2O1)c1cnc2c(c1)nc(-c1c[nH]c(-c3ccccc3)n1)n2CCSCc1c(F)cccc1Cl` (configuration not stated), the results for the inhibition in assay [1], in assay [2] and in assay [3] were 4.51%, 3.79% and 3.91%, respectively.

With `Cc1ccc(C)c(S(=O)(=O)Nc2ccc(Br)cc2C(=O)Nc2cccc(C(F)(F)F)c2)c1`, the inhibition is 0.14% in assay [1], 0.63% in assay [2] and -1.9% in assay [3].

These data come from ChEMBL document CHEMBL3433997, “St. Jude Leishmania screening dataset” (2016).
